# A selection: hits, their analogues and other compounds. The true share with any hit is near 9.4%.
# HTT aggregate – qHTS Multiplex Assay to Identify Dual Action Probes in a Cell Model of Huntington: Aggregate Formation (GFP); PC12 HttQ103-GFP aggregates, Acumen cytometry, 40 h; 1.1% of 220,000 active; Potency, µM (highest dose often 46.1 µM), for the others: at the top dose activity change, negative = inhibition, actives largely listed as inhibitors; further: potency means the concentration at half of the fitted maximal effect; on the % scale 0 is the no-effect control and ±100 the full control effect; nearly all actives have a fitted effect of over 60% in size
#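 PC12 cells with ecdysone-inducible HTT exon1 Q103-GFP, induced by 100 nM tebufenozide, given compounds in a concentration series. GFP aggregates (1–25 um, 6 SD above background) counted in lysates by laser-scanning cytometry, 488 nm excitation.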
# HTT ATP protect – qHTS Multiplex Assay to Identify Dual Action Probes in a Cell Model of Huntington: Cytoprotection (ATP). PC12 HTT-Q103 induced, cytoprotection, ATP luminescence, 40 h. Potency, µM (series often up to 56.4 µM), without a hit: cytoprotection (ATP increase), actives largely listed as activators. 0.14% of 230,000 active. AID 1471, 2008; further: potency means the concentration at half of the fitted maximal effect; % of control where 0% means no effect; nearly all actives have a fitted effect of over 45% in size
#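 ATP quantification (ATPlite) reports survival of PC12 cells in which tebufenozide, 100 nM final, switches on Htt exon 1 with 103 glutamines linked to GFP; compounds are titrated.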
# IMPase inh – qHTS Assay for Identifying the Cell-Membrane Permeable IMPase Inhibitors. Inositol monophosphatase 1 (Rattus norvegicus), P97697. AID 901, 2007. CHO-M1 cells, IP1 accumulation, HTRF TR-FRET ratio. inhibition (IP1 accumulation), % at 46.1 µM. 120,000 tested, under 10 active; active means well fitted curve in the direction sought with a large enough effect in the signal ratio, not every such curve was filed as active; inconclusive means small, poorly fitted or top-dose-only effect, or a change in a side signal; inactive means no such curve, though single readings can be large or run the other way; the % refers to the signal ratio;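 further: cells stimulated with carbachol in lithium chloride buffer; plate controls were DMSO basal wells for no effect and reference inhibitor wells for full effect; higher means more IMPase inhibition seen as more IP1 and lower FRET ratio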
#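 Elevated IP1 in lysates lowers TR-FRET signal (665/620 ratio and 620 channel reported). Cells were CHO-M1, given carbachol (50 uM as added) plus 50mM LiCl, pH 7.4, 30 min, 37C; compounds titrated up to 46 uM; AC50 by Hill equation.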
# ALDH1A1 block – qHTS Assay for Inhibitors of Aldehyde Dehydrogenase 1 (ALDH1A1); Aldehyde dehydrogenase 1A1 (Homo sapiens), P00352; Purified ALDH1A1, NADH fluorescence, propionaldehyde substrate; Potency, µM (doses to about 75.3 µM), for the others: at the top dose activity, negative = inhibition, hits mostly inhibitors; 7.3% of 220,000 active; active means well fitted inhibition curve with a large enough effect, not every such curve was filed as active; inconclusive means small, poorly fitted or top-dose-only effect, or another doubt; inactive means no such curve, though single readings can be large or run the other way;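 further: potency means the concentration at half of the fitted maximal effect; plate controls were no enzyme wells and a reference inhibitor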
# Target sequence (P00352 whole entry, looked up): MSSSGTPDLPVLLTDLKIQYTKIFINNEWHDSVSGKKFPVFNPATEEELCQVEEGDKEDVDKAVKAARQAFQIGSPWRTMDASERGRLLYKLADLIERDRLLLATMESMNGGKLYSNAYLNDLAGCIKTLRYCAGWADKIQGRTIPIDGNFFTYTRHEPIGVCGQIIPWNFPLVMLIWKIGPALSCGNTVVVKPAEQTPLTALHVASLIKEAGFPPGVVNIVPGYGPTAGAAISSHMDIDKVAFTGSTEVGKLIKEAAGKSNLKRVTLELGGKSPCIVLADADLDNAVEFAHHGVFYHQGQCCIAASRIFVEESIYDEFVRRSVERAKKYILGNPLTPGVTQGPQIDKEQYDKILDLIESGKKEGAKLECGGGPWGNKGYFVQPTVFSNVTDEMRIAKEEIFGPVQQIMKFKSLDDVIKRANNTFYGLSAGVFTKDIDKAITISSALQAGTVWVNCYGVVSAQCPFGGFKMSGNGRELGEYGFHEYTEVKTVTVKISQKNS
# HPGD inh – qHTS Assay for Inhibitors of HPGD (15-Hydroxyprostaglandin Dehydrogenase); AID 894, 2007; purified HPGD, NADH fluorescence kinetic, PGE2 substrate; Potency, µM, without a hit: top-dose activity change, negative = inhibition, actives largely listed as inhibitors; 15-hydroxyprostaglandin dehydrogenase [NAD(+)] (Homo sapiens), P15428; 4.3% of 150,000 active; active means well fitted inhibition curve with a large enough effect, not every such curve was filed as active; inconclusive means small, poorly fitted or top-dose-only effect, or another doubt; inactive means no such curve, though single readings can be large or run the other way; further: potency means the concentration at half of the fitted maximal effect; on the % scale 0 is the no-effect control and ±100 the full control effect
# Target sequence (P15428 whole entry, looked up): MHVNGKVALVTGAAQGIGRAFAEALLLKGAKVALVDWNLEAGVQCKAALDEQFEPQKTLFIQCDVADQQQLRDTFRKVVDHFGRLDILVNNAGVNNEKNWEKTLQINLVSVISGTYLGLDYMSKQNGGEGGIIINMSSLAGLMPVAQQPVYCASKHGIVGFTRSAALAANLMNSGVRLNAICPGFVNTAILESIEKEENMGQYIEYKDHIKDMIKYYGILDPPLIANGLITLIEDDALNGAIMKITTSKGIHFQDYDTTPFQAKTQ
#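 NADH formation kinetics: reaction with 30 uM PGE2 and 1 mM NAD+ (final), 20 nM enzyme, Tris-HCl pH 8 with Tween 20, after 15 min compound preincubation at room temperature. Fluorescence change, last versus first of five reads.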
# IMPase Li inh – qHTS Assay for Identifying the Cell-Membrane Permeable IMPase Inhibitors: Potentiation with Lithium. Potency, µM (titrated, usually from 59.4 µM), for the others: top-dose activity, negative = IMPase inhibition, most hits filed as inhibitors. CHO-M1 cells, IP1 TR-FRET (IP-One), carbachol + lithium. 0.35% of 210,000 active;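 further: IP1 builds up when IMPase is blocked and the TR-FRET signal falls; potency means the concentration at half of the fitted maximal effect; plate controls were basal vehicle for no effect and high inhibitor control for full effect; nearly all actives have a fitted effect of over 50% in size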
#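 Readout is a homogeneous TR-FRET IP1 immunoassay (Ex 320, Em 665 and 620), where raised cytosolic IP1 lowers signal. Cells were CHO-M1 treated 30 min at 37C with test compounds plus a little lithium; AC50 values came from Hill-equation fitting.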
# Starred values were filed as active, the others as inactive; i = inactive; ? = inconclusive; / = no result shown; [ ] = another dose, or the depositor's remark. Unless noted, the call rests on the fitted dose curve; in most records, active means well fitted curve in the direction sought with a large enough effect; inconclusive means small, poorly fitted or top-dose-only effect, or another doubt; inactive means no such curve, though single readings can be large; an effect the other way counts as inactive or inconclusive.
SMILES,HTT aggregate,HTT ATP protect,IMPase inh,ALDH1A1 block,HPGD inh,IMPase Li inh
Cc1ccc(C)c(NC(=O)c2ccccc2Sc2ccc([N+](=O)[O-])cc2Cl)c1,-10%,?,/,10%,-3%,8%
CC(=O)Nc1ccc(C(=O)CSc2nnc(-c3ccc(O)cc3)n2CC2CCCO2)cc1 (stereo not drawn),1%,-29%[10 µM],3,?,-15%,3%[38.3 µM]
N#Cc1cccc(NC(=O)N2CCC3(CC2)CCN(C(=O)c2ccco2)CC3)c1,/,?,/,10µM*,-9%,6%
c1csc(Cc2nn3c(-c4ccncc4)nnc3s2)c1,10µM*,-17%,-1,?,-23%,-6%[38.3 µM]
Cc1ccc(SCC(=O)N2CCOCC2)cc1,9%,-13%[0.074 µM],-5,0%,-14%,6%
C[C@@H](SCc1ccccc1)C(=O)O,/,2%[10 µM],/,4%[13.5 µM],-5%,-1%
COC(=O)C1=C(C(=O)c2ccccc2)C(c2cccs2)n2nnnc2N1 (stereo not drawn),4%,8%[10 µM],-1,22µM*,-7%,-9%[38.3 µM]
O=S1(=O)N=C(Nc2cccc(C(F)(F)F)c2)c2ccccc21,/,/,-7,/,/,/
CCNc1ncc2nc(C)c(=O)n(CCc3ccccc3)c2n1,/,-49%,/,?,/,19%
O=S(=O)(c1ccc(Cl)cc1)N1CCN(Cc2ccc(O)c3ncccc23)CC1,5µM*,/,/,9%,/,4%
Cc1ccc(C(=O)NC(O)C(Cl)Cl)cc1 (stereo not drawn),16%,/,/,7%,25µM*,-9%
COc1ccc(Cn2c(-c3ccc(C)cc3)c[n+]3ccccc23)cc1,8.9µM*,22%[1.9 µM],8,-4%,-6%,16%
COc1ccccc1C(=O)NC1(C(F)(F)F)C(=O)Nc2c1c(=O)[nH]c(=O)n2CCc1ccccc1 (stereo not drawn),/,/,-12,/,/,/
c1cc(CSc2ncnc3nc[nH]c23)ccn1,/,0%[10 µM],/,6%[13.5 µM],-5%,-7%
CC(NC(=S)NCc1ccc(F)cc1)C12CC3CC(CC(C3)C1)C2 (stereo not drawn),14%[9.22 µM],7%[10 µM],/,?,/,20%
CCN(CC)S(=O)(=O)c1ccc(N2CCCC2)c(NS(=O)(=O)c2ccccc2)c1,1%,3%[10 µM],/,0.35µM*,-13%,13%
Cc1cc(C)nc(SCC(=O)NN=C2CCCC2)n1,0%,-44%,/,-15%,/,5%
NC(=O)OC[C@@H]1[C@H](NC(=O)/C(=N/OCC(=O)O)c2csc(N)n2)C(=O)N1S(=O)(=O)O,2%,-9%,/,/,/,/
Cc1cc(C)c2c(=O)n(CC(=O)N3CCC(N4CCCCC4)CC3)sc2n1,3%,-26%,4,13µM*,13µM*,12%[38.3 µM]
CCCOC(=O)Nc1cccc(C(C)=O)c1,5%,11%[10 µM],-1,-1%,10µM*,-5%
Cc1c(Cl)c(S(N)(=O)=O)cc(S(N)(=O)=O)c1NC(=O)c1ccc(Cl)cc1,/,0%[10 µM],/,10%[13.5 µM],-8%,-9%
CCOC(=O)C(CSCC(=O)c1ccc(Cl)cc1Cl)NC(=O)OC(C)(C)C (stereo not drawn),30%,9%,3,7.9µM*,?,32%[38.3 µM]
Cc1ccc(C(=O)Nc2cccc(C(=O)NCc3ccccc3)c2)o1,19%,-16%,-1,-2%,-19%,0%[38.3 µM]
CCCn1c2ccccc2c2nnc(SCC(=O)OC)nc21,-1%,-7%,0,14µM*,/,/
COc1ccc(S(=O)(=O)Nc2ccc(NC(C)=O)cc2)cc1,5%,-9%,?,2%,-17%,19%[38.3 µM]
SMILES,HTT aggregate,HTT ATP protect,IMPase inh,ALDH1A1 block,HPGD inh,IMPase Li inh
COc1ccc(CC(=O)Nc2ccc(C(=O)NC(C)(C)C)cc2)cc1OC,-14%[9.22 µM],-5%,/,0%,/,2%
COc1ccc(CCNC(=O)c2cc(-c3ccco3)on2)cc1OC,?,?,/,-9%,/,-5%
O=C(O)CCCC(=O)Nc1ccc(OCc2nc3ccccc3s2)cc1,-13%[9.22 µM],-9%[10 µM],/,1.8µM*,/,-2%
COCCn1c(SCC(=O)N2CCCc3ccccc32)nc2c(c1=O)SC(C)C2 (stereo not drawn),?,-1%[10 µM],5,20µM*,-19%,38%[38.3 µM]
CCOc1ccccc1CNc1ccc(O)cc1,-7%[9.22 µM],-6%[1.9 µM],/,?,/,9%
S=c1[nH]nc(Cc2cccc3ccccc23)n1-c1ccccc1,-14%,9%,-5,?,14µM*,-3%[38.3 µM]
Cc1ccccc1NCc1ccc(O)c2ncccc12,?,-13%[1.9 µM],13,4µM*,-2%,4%
Cn1c(C(=O)Nc2ccc3c(c2)OCCO3)cc2c(=O)n(C)c3ccccc3c21,-20%,-46%,6,25µM*,?,14%[38.3 µM]
O=C(O)c1ccc(NS(=O)(=O)c2ccsc2C(=O)O)cc1,/,-33%,/,8%,-13%,-10%
CN1CCN(c2ncc3nc(-c4cc(F)cc(F)c4)c(=O)n(-c4ccccc4)c3n2)CC1,/,2%,/,?,i,-7%
O=C(CN1CCN(c2ccc(F)cc2)CC1)c1cccs1,-14%[9.22 µM],-13%[10 µM],/,7.1µM*,/,1%
CCn1c(=O)cc(OCC(=O)N2CCCCCC2)c2ccccc21,?,-10%,5,?,32µM*,-2%[38.3 µM]
CCCCC1=CC2=CC(=O)C(C)(OC(=O)CC)C(=O)C2=CN1CCCN(CC)CC (stereo not drawn),/,5%[10 µM],/,3%[13.5 µM],1%,6%
Cc1nn(C(=O)c2ccccc2)c(C)c1Sc1ccc(Cl)cc1,/,/,-18,/,/,/
CCOC(=O)N1CCN(C(=O)c2ccc3c(=O)n(CCC4=CCCCC4)c(=O)[nH]c3c2)CC1,-28%,-2%,15,6.3µM*,-6%,32%[38.3 µM]
